# PubChem BioAssay (Tox21)
# Records with an inconclusive call do not appear. The source made the active and inactive calls. Calls come from the whole dose curve.
# Test system: thyroid hormone receptor (rat, GH3 cells)
# Assay: qHTS assay to identify small molecule agonists of the thyroid receptor (TR) signaling pathway (AID 743066)
# Conditions: GH3.TRE-Luc cells, TR agonist luciferase, 24 h; series mostly up to 83.9 µM; activation: at the top concentration
# % is set by controls: 0 for no effect and ±100 for the full control effect.
row,Compound,activation
1,O=C(Cc1ccccc1)OCc1ccccc1,-0.167% [at 95.2 µM] (inactive)
2,ClC(Cl)Br,1.93% [at 95.2 µM] (inactive)
3,Nc1cc(Cl)ccc1O,-4.26% (inactive)
4,CC1CCCCC1NC(=O)Nc1ccccc1 (stereo not given),-1.7% (inactive)
5,CNC(=O)Oc1ccccc1C1OCCO1,0.857% (inactive)
6,O=S(=O)(O)C(F)(F)C(F)(F)C(F)(F)C(F)(F)C(F)(F)C(F)(F)F,-1.11% (inactive)
7,CSc1ccc(C(=O)C(C)(C)N2CCOCC2)cc1,-3.99% (inactive)
8,O=[N+]([O-])c1ccc2c3c(cccc13)CC2,0.327% (inactive)
9,COP(=S)(OC)Oc1ccc(S(N)(=O)=O)cc1,-1.92% (inactive)
10,CCSC(=O)N(CC)C1CCCCC1,0.0205% (inactive)
11,c1coc(-c2nc3ccccc3[nH]2)c1,0.405% (inactive)
12,O=C1c2ccccc2C(=O)c2ccccc21,0.166% (inactive)
13,CCCCOC(=O)[C@@H](C)Oc1ccc(Oc2ccc(C#N)cc2F)cc1,-0.0663% (inactive)
14,O=C(O)C(Br)CBr (stereo not given),-2.67% [at 95.2 µM] (inactive)
15,O=C(Nc1ccccc1)c1ccccc1I,-2.23% (inactive)
16,O=CNC(N1CCN(C(NC=O)C(Cl)(Cl)Cl)CC1)C(Cl)(Cl)Cl (stereo not given),-0.779% (inactive)
17,Cc1coc2c1CCC(C)C2 (stereo not given),-0.681% [at 95.2 µM] (inactive)
18,CC1=C(C(=O)Nc2ccccc2)S(=O)(=O)CCO1,-9.98% (inactive)
19,CC(Cl)(Cl)[N+](=O)[O-],1.13% (inactive)
20,CNC(=O)Oc1ccc(N(C)C)c(C)c1,-0.563% (inactive)
21,CCOP(=S)(OCC)Oc1ncn(-c2ccccc2)n1,-2.39% (inactive)
22,CC(C)COP(=O)(OCC(C)C)OCC(C)C,-0.434% (inactive)
23,CCOC(=O)N(C)C(=O)CSP(=S)(OCC)OCC,-0.36% (inactive)
24,COc1cccc2c1cc([N+](=O)[O-])c1c(C(=O)O)cc3c(c12)OCO3,-7.54% (inactive)
25,CCOC(=O)CP(=O)(OCC)OCC,0.106% (inactive)
